Screening data as filed in PubChem BioAssay.
Shown are actives, neighbours in structure and some others; about 7.4% of the full set was active somewhere.
Rab9 prom act = activators of Rab9 promoter; Huh7 Rab9 promoter-luciferase reporter, luminescence, 24 h; Potency, µM (doses to about 9.22 µM), for the others: top-dose activation, negative = inhibition, actives largely listed as activators; hit rate 2.8% among 320,000; AID 485297; further: % of control where 0% means no effect; nearly all actives have a fitted effect of over 60% in size
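Huh7 cells stably carrying a Rab9 promoter-luciferase reporter, 1500 cells per well in OP-MEM I with 10% FBS, treated with compound 24 hours at 37C. Luciferase activity read by luminescence after 10 minutes with Amplite reagent.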
SMN2 splice up = increases expression of the SMN2 splice variant | HEK293 SMN2-luciferase splicing reporter, luminescence, 30-36 h | Potency, µM (highest dose often 46.1 µM), for the others: at the top dose activity change, positive = activation, most hits filed as activators | hit rate 2.8% among 210,000; further: % of control where 0% means no effect; nearly all actives have a fitted effect of over 55% in size
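HEK293 cells carry an SMN2 minigene-luciferase reporter in which exon 7 inclusion puts luciferase in frame. Cells were seeded at 2000 cells/well, attached for 10-12 hours, then exposed to compounds for 30-36 hours at 37C before ONE-Glo luminescence.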
NPC1 prom act = activates the NPC1 promoter | Huh7 NPC1 promoter luciferase reporter, 24 h | Potency, µM (series often up to 9.22 µM), for the others: at the top dose activation, hits mostly activators | hit rate 2.4% among 320,000; further: % of control where 0% means no effect; nearly all actives have a fitted effect of over 60% in size
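NPC1 promoter–luciferase Huh7 cells; 24 h compound; luminescence.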
ELG1 genotox = genotoxicity induction in ELG1-luciferase HEK293T cells; HEK293T ELG1-luciferase reporter, luminescence, 16 h; Potency, µM (doses to about 46 µM), inactives show top-dose activity change, positive = activation, hits mostly activators; AID 504466; hit rate 1.3% among 330,000; further: % of control where 0% means no effect; nearly all actives have a fitted effect of over 60% in size
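Luminescence read-out: rising ELG1-luciferase signal, reflecting elevated ELG1 protein under genetic stress, flags genotoxic compounds. Cells were treated for 16 hr at 37 °C before ONE-Glo detection.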
FLuc counter = inhibits or activates purified firefly luciferase, miR-21 counter-screen; P08659; Potency, µM (top dose mostly 57.5 µM), for inactives: top-dose activity change, negative = inhibition, actives largely listed as inhibitors; hit rate 6.9% among 360,000; purified FLuc, Km substrates, luminescence inhibition;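 further: plate controls were vehicle for no effect and reference inhibitor for full effect; nearly all actives have a fitted effect of over 55% in size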
Target sequence (P08659 whole entry, looked up): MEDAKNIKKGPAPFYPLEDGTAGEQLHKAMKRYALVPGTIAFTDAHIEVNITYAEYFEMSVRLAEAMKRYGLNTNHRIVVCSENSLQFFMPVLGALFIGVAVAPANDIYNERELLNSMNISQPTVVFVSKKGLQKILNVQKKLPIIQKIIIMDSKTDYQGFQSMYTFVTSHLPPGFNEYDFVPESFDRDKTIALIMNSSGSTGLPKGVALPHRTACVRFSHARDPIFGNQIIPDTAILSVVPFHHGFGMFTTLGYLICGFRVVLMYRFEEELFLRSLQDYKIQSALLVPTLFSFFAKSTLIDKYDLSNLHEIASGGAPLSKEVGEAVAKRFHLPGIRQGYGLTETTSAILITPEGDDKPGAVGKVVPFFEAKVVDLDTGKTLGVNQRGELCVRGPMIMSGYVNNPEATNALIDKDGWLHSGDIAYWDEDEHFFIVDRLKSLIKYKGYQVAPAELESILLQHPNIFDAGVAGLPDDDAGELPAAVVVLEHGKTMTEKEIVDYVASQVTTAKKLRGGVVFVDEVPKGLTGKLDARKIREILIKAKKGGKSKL
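Biochemical qHTS of compounds, final roughly 60 µM downward over six points, against 10 nM purified firefly luciferase using Km concentrations of substrates (10 uM D-luciferin, 10 uM ATP) in Tris acetate pH 7.5 buffer; luminescence output.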
* hit, by the source's call; ? = inconclusive; / = no result given; [ ] = remark or other dose. The call rests on the fitted dose curve; in most records, active means well fitted curve in the direction sought with a large enough effect; inconclusive means small, poorly fitted or top-dose-only effect, or another doubt; inactive means no such curve, though single readings can be large; an effect the other way counts as inactive or inconclusive. Potency means the concentration at half of the fitted maximal effect.

SMILES	Rab9 prom act	SMN2 splice up	NPC1 prom act	ELG1 genotox	FLuc counter
FC(F)Oc1ccc(NC(=S)NC2CCSc3ccccc32)cc1 (stereo not drawn)	6%	/	0%	-1%	-5%
N/C(Cc1ccc(Cl)cc1Cl)=N\OC(=O)Cc1cccs1	-3%	15%	10%	12%	5.4µM*
Cc1ccc(-n2nnnc2SCC(=O)NC2CCS(=O)(=O)C2)c(C)c1 (stereo not drawn)	0%	/	1%	1%	1%
COc1ccc(CCc2nnc(CCC(=O)NCc3cc(C(C)C)no3)o2)cc1	?	?	27%	?	17µM*
COc1cccc(NC(=O)c2cccc(C(=O)Nc3cccc(OC)c3)c2)c1	10%	/	10%	13%	-1%
CC[C@]1(C(=O)OC)[C@H]2C(=O)N(Cc3ccccc3)C(=O)[C@H]2[C@H]2CN=C(SCC3CC3)N21	/	/	/	0%	/
CCn1nc(NS(=O)(=O)c2ccccc2)c2cc3ccc(C)cc3nc21	-6%	/	-4%	0%	?
Cc1ccc(-n2ncc3ccccc3c2=O)cc1Cl	2.8µM*	14µM*	2.5µM*	?	5.4µM*
Cc1cc(OCC(=O)N(C)C2CCCCC2)cc(C)c1Cl	2%	23%	12%	?	?
COc1cccc(/C=C/C(=O)OCC(=O)Nc2ccc(Cl)c(S(=O)(=O)N(C)C)c2)c1	-5%	-1%	-1%	0%	11µM*
COC(=O)C1CCN(S(=O)(=O)c2ccc(N3CCCCS3(=O)=O)cc2)CC1	/	/	/	/	-1%
Cc1ccc2[nH]c(=O)c(CN(Cc3ccco3)S(=O)(=O)c3c(C)ccc4nsnc34)cc2c1	-17%	7.9µM*	-5%	-14%	3%[2.3 µM]
CN(C(=O)Cn1c(=O)n(Cc2ccc(C(=O)NCc3ccc4c(c3)OCO4)cc2)c(=O)c2ccccc21)c1ccccc1	/	15%	/	/	-4%
Cc1ccc(-c2csc(N/N=C/c3ccco3)n2)c(C)c1	18%	4µM*	14%	19%	-13%
CCOC(=O)c1cccc(Nc2nc(C)cc(C)n2)c1	4.5µM*	?	?	13%	?
Cc1ccc(CSc2nnc(-c3ccco3)o2)cc1	4µM*	20%	?	?	12µM*
COc1ccc2nc(NC(=O)c3cc(S(=O)(=O)N4CCOCC4)ccc3C)sc2c1	1%	-49%	2%	-4%	11µM*
CCCCCCN(C(=O)CCCCCN1C(=O)NC(C2CC2)C(C(=O)OCc2ccccc2)=C1C)C(C(=O)NCCCC)c1ccc(OCC(=O)OC)c(C(=O)OC)c1 (stereo not drawn)	/	-29%	/	/	/
CCOc1cccc(/C=N/NC(=O)c2cc(C3CC3)[nH]n2)c1O	-37%	/	-43%	?	12µM*
CCc1ccc(NC(=O)CSc2nnc3[nH]c(=O)cc(-c4ccccc4)n23)cc1	/	/	/	/	1.5µM*
CSc1nnc(NC(=O)c2ccc3c(c2)OCO3)s1	0.11µM*	/	0.22µM*	0.26µM*	0.48µM*
Cc1cc(Nc2ccccc2F)n2nc(-c3ccccc3)nc2n1	/	-13%	/	/	?
CCCOc1ncnc2c1sc1nc3c(cc12)COC(C)(C)C3	?	/	30%	?	?
O=C(Nc1ncc(Cc2cccc(C(F)(F)F)c2)s1)C1CCCO1 (stereo not drawn)	21%	/	13%	0%	?
CCOC(=O)c1c(NC(=O)/C=C/c2ccc(OCC)cc2)sc2c1CCCC2	/	9%	/	/	4%
SMILES	Rab9 prom act	SMN2 splice up	NPC1 prom act	ELG1 genotox	FLuc counter
COc1ccc(/C=C/C(=O)OCC(=O)NC(C)CCc2ccccc2)cc1 (stereo not drawn)	/	/	/	1%	/
Cn1c(=O)c2c(nc(N3CCN(c4ccc([N+](=O)[O-])cc4)CC3)n2C)n(C)c1=O	-1%	/	-5%	-5%	2%
O=C(NCc1cc([N+](=O)[O-])ccc1O)c1cccnc1Sc1ccccc1	-3%	/	2%	-1%	17µM*
Cc1ccc(C2C3=C(CC(C)(C)CC3=O)N(CCN3CCOCC3)C3=C2C(=O)CC(C)(C)C3)cc1	3.5µM*	-8%	-3%	-2%	-9%
CC(C)C(NC(=O)c1ccc(F)cc1)C(=O)N1CCC1 (stereo not drawn)	-6%	/	-1%	-3%	0%
Cc1ccc(C)c(N2CCN(CCCNC(=O)c3cnn(-c4ccccc4Cl)c3C3CCN(C(=O)OC(C)(C)C)CC3)CC2)c1	/	/	/	/	4%
CC(C)(C)C1CCc2c(C(=O)NNC(=O)CCC(=O)O)csc2C1 (stereo not drawn)	1%	-1%	-2%	1%	27µM*
O=C(Nc1ccc2oc(-c3ccccc3Cl)nc2c1)c1ncn[nH]1	3.5µM*	10µM*	1.4µM*	8.2µM*	3µM*
CCC(=O)Nc1cccc(NC(=S)NC(=O)c2ccccc2Cl)c1	3.5µM*	-5%	?	-1%	?
Clc1ccc(Cc2noc(-c3cccs3)n2)cc1	22%	0%	?	6.5µM*	13µM*
Cc1ccc(/C=C/C(=O)N(Cc2cccs2)C2CCS(=O)(=O)C2)cc1 (stereo not drawn)	-5%	/	-4%	0%	-5%
COc1ccccc1CNC(=O)c1csc(Cc2ccc(Cl)cc2)n1	0%	5%	-4%	-3%	0%
COCc1cc(C)nc(Oc2ccccc2)c1C#N	-4%	/	-3%	10%	1%
Cc1ccc(NC(=S)Nc2ccccn2)cc1C	?	/	18%	16%	17µM*
COc1ccc(C(=O)c2sc3nc(-c4ccccc4)ccc3c2N)cc1	-10%	-1%	-3%	0%	-18%
Cc1ccc(CNC(=O)c2ccc3c(=O)[nH]c4c(C(=O)NCC5CCCO5)sc(=S)n4c3c2)cc1 (stereo not drawn)	1%	-5%	-2%	-10%	19µM*
O=C(OCc1nc2ccccc2s1)c1ccc(Br)o1	0%	19%	-5%	14%	?
CC(C)c1ccc(S(=O)(=O)N2CCN(Cc3cccc(F)c3)CC2)cc1	/	/	/	/	4%
